From PubChem BioAssay AID422 (Emory University Molecular Libraries Screening Center, 2006) come the findings set out here.

Several values for one entry are separate records, joined by “and”; a condition that tells them apart may be missing. Identical values can stand only once. In all, about 160,000 compounds went through this assay and about 310 (0.19%) were called active. Rule as the data show it: active = inhibition above about 30%; inactive = the rest. The sample as a whole holds a higher share of actives than the screen did. The source holds several records for some structures; these can differ, active in one and inactive in another.

In the test the target is 14-3-3 protein gamma (Homo sapiens) (UniProt P61981). The experiment in a line: 14-3-3 gamma/Raf peptide interaction modulators – biochemical, fluorescence polarization, primary screen (AID 422).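 Also: 0% = protein plus tracer without compound and 100% = blank with tracer alone.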 As to conditions: FP, 14-3-3gamma / TMR-pS259-Raf peptide binding; at 40 µM; stronger effect = higher value. For orientation: Fluorescence polarisation rises when a labelled molecule tumbles more slowly, as on binding a larger partner.
14-3-3 protein gamma (Homo sapiens), sequence (P61981 whole entry, looked up): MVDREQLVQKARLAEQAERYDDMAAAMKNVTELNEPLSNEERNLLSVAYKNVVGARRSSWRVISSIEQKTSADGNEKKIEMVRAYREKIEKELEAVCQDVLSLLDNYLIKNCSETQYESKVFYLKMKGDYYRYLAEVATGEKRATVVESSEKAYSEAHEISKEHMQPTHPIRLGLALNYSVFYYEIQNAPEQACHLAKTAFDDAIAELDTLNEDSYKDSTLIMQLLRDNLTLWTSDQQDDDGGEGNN
One may read the inhibition as the drop in the measured response relative to a control, in per cent. In the case of `CC(=O)COc1cc(C)cc2oc(=O)c(Cc3ccccc3)c(C)c12`, the inhibition is 4.62% (inactive).

With `CC(=O)Oc1ccccc1C(=O)NCCc1ccccc1`, the inhibition was 3.04% (inactive).

For `O=C(NCCN1CCCC1)C1CCC(CNS(=O)(=O)c2ccc(Cl)cc2)CC1` (stereo unspecified), the inhibition was 1.41% (inactive).

As for `COc1ccc(C2Nc3ccccc3NC3=C2C(=O)CC(c2cccc([N+](=O)[O-])c2)C3)cc1` (stereo unspecified), the inhibition is 0.48% (inactive).

Consider `COc1cccc(C=Nc2cccc(C(=O)Nc3cccc4ccccc34)c2)c1O`, for which the inhibition is 2.57% (inactive).

In the case of `CN(C)/C=C1/Nc2ccccc2C1=O`, the inhibition is -0.95% (inactive).

Take `CCCCc1nc(N)c(C#N)c(-c2ccccc2Cl)c1CCC`: the inhibition is -5.82% (inactive).

Take `CCSCCOC(=O)C1=C(C)NC(=O)NC1c1ccc(OC)cc1` (stereo unspecified): the inhibition is -1.92% (inactive).

With `CCC(C)(C(=O)NC1CCCCC1)N(C(=O)CC1NC(=O)NC1=O)c1ccccc1` (stereo unspecified), the inhibition is -2.16% (inactive).

In the case of `c1ccc2[nH]c(-c3nc4ccccc4[nH]3)nc2c1`, the inhibition is -4.13% (inactive).

On to `COc1ccc(NC(=O)CSc2nc3nc(C)cc(C)n3n2)c(OC)c1`, for which the inhibition is -15.5% (inactive).

Turning to `CCCC(=O)N(c1ccc2oc(C)c(C(=O)OC)c2c1)S(=O)(=O)c1cc([N+](=O)[O-])ccc1C`, the inhibition was -23.1% (inactive).

As for `Cc1c(Cl)cccc1N1C(=O)C2C3c4ccccc4C(c4ccccc43)C2C1=O` (stereo unspecified), the inhibition was 1.55% (inactive).

As for `Cn1c(SCc2ccccc2Br)nnc1-c1ccc([N+](=O)[O-])cc1`, the inhibition was -3.43% (inactive).

Turning to `CSc1nnc2c(n1)OC(c1ccc3c(c1)OCO3)Nc1ccccc1-2` (stereo unspecified), the inhibition was 6.07% (inactive).

For the compound `Nc1ccc2c3c(cccc13)C(=O)NC2=O`, the inhibition was 14.8% (inactive).

Consider `CCOc1ccc(S(=O)(=O)NC2CCCC2)c2cccnc12`, for which the inhibition is -6.1% (inactive).

Consider `CCc1ccccc1NC(=O)c1cc2cc3ccc(OC)cc3nc2o1`, for which the inhibition is 17.8% (inactive).

As to `CCN(CC)c1ccc2cc(C(=O)O)c(=O)oc2c1`, the inhibition is -6.88% (inactive).

In the case of `O=C(O)c1ccc(N2NC(c3ccccc3)=CC2O)cc1` (stereo unspecified), the inhibition was -4.41% (inactive).

For `CSc1cccc(NC(=O)C2c3ccccc3C(=O)N3CCc4ccccc4C23)c1` (stereo unspecified), the inhibition was -1.47% (inactive).

For the compound `Cc1ccc2nc(-c3cc(NC(=O)c4cc(Cl)ccc4[N+](=O)[O-])ccc3Cl)oc2c1`, the inhibition is -15.8% (inactive).

`COc1ccc(-c2nc(CS(=O)CC(=O)N3CCc4ccccc4C3)c(C)o2)cc1` (stereo unspecified): the inhibition was -4.26% (inactive).

As to `S=c1[nH]nc(-c2cccs2)n1Cc1ccc2c(c1)OCO2`, the inhibition is -5.66% (inactive).

For `CCCCN(CC)C(=O)C1c2cc(OC)c(OC)cc2C(=O)N(C)C1c1ccccc1F` (stereo unspecified), the inhibition is -7.13% (inactive).

`Cc1cc2c3c(ccc(N)c3n1)C(=O)c1ccccc1-2`: the inhibition is 127% (active).

Regarding `Cc1ccccc1N=Cc1cccc([N+](=O)[O-])c1O`, the inhibition is 5.41% (inactive).

Turning to `CCCCCn1c(=O)[nH]c2cc(C(=O)NC(C)C)ccc2c1=O`, the inhibition was -3.1% (inactive).

Consider `Cc1c(Cl)c(C)c([N+](=O)[O-])c(O)c1C=Nc1ccc(Br)cc1C(=O)O`, for which the inhibition was 46.9% (active).

Regarding `COC(=O)C1=C(C)NC2=C(C(=O)CC(c3ccccc3Cl)C2)C1c1ccc2c(c1)OCO2` (stereo unspecified), the inhibition is -2.26% (inactive).

As for `COc1ccc2cc(-c3nnc(Nc4ccccc4F)s3)c(=O)oc2c1`, the inhibition was -11.4% (inactive).

In the case of `O=C(Oc1ccc(C2NC(=O)c3c(sc4c3CCCC4)N2)cc1)c1ccccc1` (stereo unspecified), the inhibition was -5.95% (inactive).

Consider `COc1ccc(NC(=O)Nc2cccc3cccnc23)cc1`, for which the inhibition is -2.7% (inactive).

As for `O=C(OCCN1C(=O)c2ccccc2C1=O)c1ccc([N+](=O)[O-])cc1`, the inhibition is 5.13% (inactive).

As for `Cc1cc(N2CC(C)CC(C)C2)nc2ccc([N+](=O)[O-])cc12` (stereo unspecified), the inhibition is -9.05% (inactive).

Take `CC1Cc2nc(SCC(=O)Nc3cccc(C(F)(F)F)c3)n(C)c(=O)c2S1` (stereo unspecified): the inhibition is -7.37% (inactive).

On to `COc1ccc([N+](=O)[O-])cc1NC(=O)c1c([N+](=O)[O-])cnn1C`, for which the inhibition is -2.94% (inactive).

For the compound `CC(C)(C)c1ccc(-c2nc(Cc3ccc(Cl)cc3)no2)cc1`, the inhibition is -5.54% (inactive).

Turning to `COc1ccc(CNCC2OCCc3ccccc32)cc1OC` (stereo unspecified), the inhibition is -5.29% (inactive).

As for `O=C(NCCCN1CCCC1)c1ccc(N2CCCC2=O)cc1`, the inhibition was 2.82% (inactive).

For the compound `Cc1ccccc1CN1CCN(CC(=O)NCc2cccs2)C1=O`, the inhibition was -7.12% (inactive).

`COc1ccc(-n2ncc3c(N4CCCc5ccccc54)ncnc32)cc1`: the inhibition is 43.9% (active).

`O=C(O)c1c[nH]c2ccc(S(=O)(=O)N3CCN(c4cccc(Cl)c4)CC3)cc2c1=O`: the inhibition was -20.1% (inactive).

Take `C=CCSc1nc2ccccc2[nH]1`: the inhibition was 50.5% (active) and -1.38% (inactive).

With `O=C(OC(c1ccccc1)c1nccc2ccccc12)c1ccc([N+](=O)[O-])cc1` (stereo unspecified), the inhibition was -10% (inactive).

As for `O=C(NCCn1cc(SCc2cccc(F)c2)c2ccccc21)c1ccccc1F`, the inhibition is 0.8% (inactive).

Regarding `O=C(Nc1cccc2cccnc12)c1cccc(N2C(=O)CCC2=O)c1`, the inhibition is 2.56% (inactive).

`O=S(=O)(Nc1ccccn1)c1ccccc1`: the inhibition was -1.79% (inactive).

On to `O=C1NC2=C(C(=O)c3ccccc32)C(c2ccccc2)S1` (stereo unspecified), for which the inhibition is 3.21% (inactive).

`COc1cccc(-c2nn(C)c3sc(C(=O)NCCCOC(C)C)cc23)c1`: the inhibition was -12.3% (inactive).

Turning to `O=C(Cc1ccc(Cl)cc1)Nc1cccc(-c2nc3ccccc3o2)c1`, the inhibition is -129% (inactive).

On to `CC1CCN(CCCNC(=O)C2CC(=O)N(C3CCCCCCC3)C2)CC1` (stereo unspecified), for which the inhibition was 3.07% (inactive).

As to `CN1C(=O)c2cccc3c(N)ccc(c23)C1=O`, the inhibition is 85.5% (active).

For `CN(CCC#N)C(=O)CN1C(=O)COc2ccc(C(C)(C)C)cc21`, the inhibition was 2.44% (inactive).

In the case of `COc1ccc(-c2nc(CS(=O)CC(=O)NCc3ccccn3)c(C)o2)cc1` (stereo unspecified), the inhibition is 99.2% (active).

On to `O=C(NCCC1=CCCCC1)c1ccc2c(=O)n(Cc3cccc(Br)c3)c(=S)[nH]c2c1`, for which the inhibition was -9.75% (inactive).

In the case of `COc1ccc(C2C=C(c3ccc(-c4ccccc4)cc3)Nc3ncnn32)cc1` (stereo unspecified), the inhibition is -7.71% (inactive).

For `COc1ccc(C2C(C(=O)c3cccs3)=C(O)C(=O)N2CCN(C)C)cc1` (stereo unspecified), the inhibition is 11.4% (inactive).

As for `Cc1ccc(-c2nc3ccccc3c(C(=O)O)c2C)s1`, the inhibition is -5.29% (inactive).

Take `O=C(NCCc1ccccc1)C1Cc2ccccc2CN1S(=O)(=O)c1cccs1` (stereo unspecified): the inhibition was -6.94% (inactive).

As to `CC(C)(C)c1ccc(C(=O)NCc2n[nH]c(=S)n2-c2cccc(C(F)(F)F)c2)cc1`, the inhibition is 4.88% (inactive).

Regarding `CCOc1ccc(S(=O)(=O)N2CCC(C)CC2)c2ccccc12`, the inhibition is -10.1% (inactive).

On to `CSCCC(NS(=O)(=O)c1cccs1)C(=O)Nc1ccc(F)cc1` (stereo unspecified), for which the inhibition is -1.64% (inactive).

For `O=c1c2ccc(-c3ncc(-c4ccccc4)o3)c3cccc(c32)c2nc3cccc4cccc(c43)n12`, the inhibition is -3.12% (inactive).

Take `CCc1sc(-c2cc3cccc(OC)c3oc2=O)nc1-c1ccc(C)cc1`: the inhibition was -56.6% (inactive).

Turning to `COc1ccc(CN2C(=O)CCC2(C)C(=O)NC2CCCCCC2)c(OC)c1` (stereo unspecified), the inhibition is -7.62% (inactive).

For the compound `O=C(Nc1cccc2c1C(=O)c1ccccc1C2=O)c1ccccc1Br`, the inhibition was -33.2% (inactive).

For the compound `COc1cc2c(=O)n(CC3CCCO3)c(=O)n(CC(=O)c3ccc(Br)cc3)c2cc1OC` (stereo unspecified), the inhibition was -0.78% (inactive).

Turning to `Cc1ccc(Cl)cc1N1C(=O)C(N2C(=O)c3ccc([N+](=O)[O-])cc3C2=O)C1c1cccc(F)c1` (stereo unspecified), the inhibition is -4.78% (inactive).

As to `CC(C)(C)c1ccc(C2SCC(=O)N2c2ccccc2F)cc1` (stereo unspecified), the inhibition was -3.17% (inactive).

Consider `O=C(CC1Sc2ccccc2NC1=O)NCCCSC1CCCCC1` (stereo unspecified), for which the inhibition was 5.8% (inactive).
